Compound activity: PubChem, National Center for Advancing Translational Sciences (NCATS)
An excerpt weighted towards active compounds, which were near 8.1% of everything screened.
ELG1 repair inh: qHTS screen for small molecules that inhibit ELG1-dependent DNA repair in human embryonic kidney (HEK293T) cells expressing luciferase-tagged ELG1; HEK293T ELG1-luciferase reporter, luminescence, 16 h; DNA damage induced by 5-fluorouridine; Potency, µM (titrated, usually from 46.1 µM), for the others: top-dose activity change, negative = inhibition, most hits filed as inhibitors; 330,000 tested, 2.3% active; note: % is set by controls: 0 for no effect and ±100 for the full control effect; nearly all actives have a fitted effect of over 55% in size
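Cells (2,000 per well) received 5-fluorouridine plus test compound or DMSO and were incubated 16 hr at 37 °C, 5% CO2. Luciferase activity was read by luminescence 30 min after ONE-Glo addition; signal suppression marked inhibition of damage-induced ELG1 function.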
KB-3-1 tox: qHTS assay for MDR1-selective chemotherapeutics: Primary screen using the parental adenocarcinoma cell KB-3-1; KB-3-1 viability, CellTiter-Glo ATP luminescence, 72 h; Potency, µM (top dose mostly 46.1 µM), usual class: cytotoxic; 400,000 tested, 1.4% active; AID 1347075, 2019; note: % is set by controls: 0 for no effect and ±100 for the full control effect; nearly all actives have a fitted effect of over 60% in size
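Parental KB-3-1 adenocarcinoma cells in phenol-red-free DMEM with 10% FBS were pin-treated with compounds at several concentrations, incubated 72 h at 37 °C, and viability read by CellTiter-Glo luminescence; concentration-effect curves were fitted after normalization.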
KB-V1 cytotox: qHTS assay for MDR1-selective chemotherapeutics: Primary screen using the drug-selected MDR subline cells KB-V1; 400,000 tested, 3.4% active; Potency, µM (series often up to 46.1 µM), most hits filed as cytotoxic; KB-V1 MDR cells viability, CellTiter-Glo, 72 h; note: % is set by controls: 0 for no effect and ±100 for the full control effect; nearly all actives have a fitted effect of over 60% in size
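Luminescent ATP read-out (CellTiter-Glo, 10 min) measures survival of drug-selected KB-V1 MDR cells after 72 h, 37 degrees C compound exposure. Medium: phenol-red-free DMEM, 10% FBS. Values from fitted concentration-response curves.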
MCF10A rerep: A quantitative high throughput screen for small molecules that induce DNA re-replication in MCF 10a normal breast cells. Potency, µM (top dose mostly 46.1 µM), for the others: at the highest dose activity, positive = re-replication, hits mostly activators. 350,000 tested, 2.9% active. MCF 10A DNA re-replication, Hoechst nuclear intensity, 48 h. AID 624296, 2012; note: % of control where 0% means no effect; nearly all actives have a fitted effect of over 50% in size
SW480 rereplic: A quantitative high throughput screen for small molecules that induce DNA re-replication in SW480 colon adenocarcinoma cells; 340,000 tested, 1.8% active; SW480 DNA re-replication, Hoechst DNA content imaging, 48 h; Potency, µM (titrated, usually from 46.1 µM), inactives show top-dose re-replication activation, most hits filed as activators; note: % of control where 0% means no effect; nearly all actives have a fitted effect of over 55% in size
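Cells (250 per well) received 23 nL compound or DMSO by pin tool and were kept 48 hr at 37 C, 5% CO2. Nuclei were then stained with Hoechst for 40 min and scanned for DNA content.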
* hit, by the source's call; i = inactive; ? = inconclusive; nt = not tested or not shown; ! = not active in a repeat; [ ] = dose if it differs, or a comment. Calls come from the whole dose curve; as a rule, active = well fitted curve in the direction sought with a large enough effect; inconclusive = small, poorly fitted or top-dose-only effect, or another doubt; inactive = no such curve, though single readings can be large; an effect the other way counts as inactive or inconclusive. Potency is the fitted concentration of half-maximal effect.

SMILES	ELG1 repair inh	KB-3-1 tox	KB-V1 cytotox	MCF10A rerep	SW480 rereplic
Cc1cc(C(=O)CN2C(=O)C(=O)N(C3CCCC3)C2=O)c(C)n1CCc1ccccc1	-4%	?	?	16%	-5%
Cc1cc(Sc2nnc(N)s2)c2ccccc2n1	0%	i	i	?	0%
CN1CCN(CCCNC(=O)c2cc3c(-c4ccc(Cl)cc4)nn(C)c3s2)CC1	?	i	i	?	12%
O=C(CSc1nc(-c2ccccc2)c(-c2ccccc2)[nH]1)N1CCN(S(=O)(=O)c2ccccc2)CC1	16µM*	?	i	5%	14%
CCOC(=O)C1CCN(CC(C)(C)NS(=O)(=O)c2ccc(Cl)cc2)CC1	-4%	i	i	15µM*	10%
COc1cc(/C=C/c2ccc3cccc(OC)c3n2)c(OC(C)=O)c([N+](=O)[O-])c1	?	?	?	6.5µM*	?
CC(=O)c1sc2c(c1OC(=O)c1ccccc1)c(=O)n(-c1ccccc1)c(=S)n2-c1ccccc1	nt	8.2µM*	9.2µM*	?	-4%
O=C(NCC1CCCO1)c1cc([N+](=O)[O-])ccc1N1CCC(Cc2ccccc2)CC1 (stereo unspecified)	23µM*	4.6µM*	?	13%	-24%
CCCCOc1ccc(C(=O)N2CCNC(=O)C2CC(=O)OC(C)C)cc1 (stereo unspecified)	-8%	i	i	2%	-61%
O=C(COc1ccccc1Cl)Nc1ccc2c(c1)C(=O)NC2=O	-19%	i	i	5%	30%
COc1ccc(-c2nc(CN3CCN(c4cc(C)nc(C)c4)CC3)c(C)o2)c2ccccc12	13%	?	i	16µM*	?
CC1CCN(Cc2c(C(=O)N/N=C/c3cc(Cl)ccc3O)nnn2-c2nonc2N)CC1	2.1µM*	2.1µM*	?	-18%	5%
O=C(NC(=S)Nc1ccc(S(=O)(=O)Nc2ncccn2)cc1)c1ccc(Br)cc1	-3%	i	i	2%	18µM*
N[C@@H](Cc1cc(I)c(Oc2ccc(O)c(I)c2)c(I)c1)C(=O)O	0%	?	i	21µM*!	-7%
COc1ccc(C2CC(c3ccccc3OC(C)=O)=NN2C(=O)/C=C/c2ccccc2)cc1OC (stereo unspecified)	?	?	?	12%	-1%
Cc1ccc(C)c(NC(=O)CSc2nnc(CNC(=O)c3ccco3)o2)c1	5%	i	?	-4%	-12%
CCc1cc2ccc(OC)cc2nc1SCC(=O)Nc1cc(C)on1	23%	i	i	13µM*	7%
CN1CC=C2C(C#N)=C(N)C(C#N)(C#N)C(CCc3ccccc3)C2C1 (stereo unspecified)	3%	i	18µM*	17%	5%
Clc1ccc(Nc2c3c(nc4ncnn24)CCC3)cc1	?	i	7.3µM*	-3%	-26%
CCOc1ccc(/C=C/C(=O)c2cc(Br)ccc(=O)c2O)cc1	-1%	?	10µM*	9.2µM*	?
CCOC(=O)CSc1cc(-c2ccccc2)nc2ncnn12	?	i	i	2.3µM*	-31%
CNc1nc(Cl)nc(Nc2ccccc2)n1	?	?	5.8µM*	?	-20%
CCn1c(=N)n(CCOc2ccc(OC)cc2)c2ccccc21	-15%	i	i	3%[9.22 µM]	3%
Cc1ccc(NC(=O)Cc2nc(COC(=O)c3c(F)cccc3Cl)cs2)cc1	18µM*	i	i	-1%	-7%
O=C(CSc1nc2ccc(NC(=O)C3CCCCC3)cc2s1)NCC1CCCO1 (stereo unspecified)	13µM*	i	?	-1%	-5%
SMILES	ELG1 repair inh	KB-3-1 tox	KB-V1 cytotox	MCF10A rerep	SW480 rereplic
CCn1c(C)nc2cc(S(=O)(=O)N3CCCCC3)ccc21	18µM*	i	i	5%	-3%
O=C(Cc1ccccc1)Nc1cccc([N+](=O)[O-])c1	5%	i	i	-10%	-2%
Cc1csc(NC(=O)/C=C/c2ccc3c(c2)OCO3)n1	?	?	?	18µM*	1%
Fc1ccc(-n2nnnc2-c2cnc(-c3cccs3)nc2C(F)(F)F)cc1	21µM*	?	23µM*	15µM*	?
COc1ccc(C)cc1NC(=O)c1cc(S(=O)(=O)N2CCCCC2)ccc1N1CCOCC1	15µM*	i	i	-2%	16%
O=C(Nc1ccn(Cc2ccccc2F)n1)c1ccc(COc2cc(Cl)ccc2Cl)o1	?	i	4.1µM*	?	18%
CCN(CC)C(=O)c1ccc(NS(=O)(=O)c2ccc(/C=C/C(=O)O)cc2)cc1	8%	i	i	-9%	-4%
CCOC(=O)C(Cc1nc(OCc2ccccc2)cc(OCc2ccccc2)n1)=NO	nt	21µM*	13µM*	21µM*	12%
CN(Cc1c(F)cccc1Cl)C(=O)c1cccc(S(=O)(=O)N2CCN(Cc3ccccc3)CC2)c1	nt	i	i	6%	7%
COc1ccccc1/C=C/C(=O)OCC(=O)Nc1ccc2c(c1)OCCO2	1%	i	?	5%	0%
COC(=O)c1ccc(C2c3c(-c4ccc(Br)cc4)n[nH]c3C(=O)N2c2ccc(Cl)cc2)cc1 (stereo unspecified)	nt	i	?	nt	nt
Cc1c(OCC(=O)NC2CC(C)(C)NC(C)(C)C2)ccc2c3c(c(=O)oc12)CCC3	27%	i	i	11%	?
Cc1ccc(C(=O)COC(=O)c2ccc3c(c2)C(=O)N(c2cccc4ncccc24)C3=O)cc1	-28%	i	i	?	-3%
CC(C)=CC1C(C(=O)NCCc2ccccc2)C1(C)C (stereo unspecified)	nt	i	i	0%	1%
COc1ccc(CNC(=O)c2cc3c(=O)n(Cc4ccc(OC)cc4)ccc3nc2C)cc1	nt	2.6µM*	i	nt	nt
C[C@@H]1C(c2ccccc2)=NN(c2ccccc2)[C@H]1C(=O)N1CCOC1=O	-1%	i	i	9%	?
CN(C)c1ccc(-c2nc3ccccn3c2/N=C/c2ccc(Br)cc2)cc1	?	15µM*	9.2µM*	-2%	?
O=C(O)CCCN1C(=O)/C(=C\C(Cl)=C\c2ccccc2)SC1=S	-9%	?	?	?	3.3µM*
